HCV inhibitor: blocks hepatitis C virus; Huh7.5.1 HCVcc-Cre infection, luciferase reporter, 44 h; Potency, µM (series often up to 41.8 µM), for the others: top-dose activity change, negative = inhibition, actives largely listed as inhibitors; AID 651820; 340,000 tested, 3.4% active; further: potency means the concentration at half of the fitted maximal effect
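1,000 cells/well; 4 h culture; + compound; + HCVcc-Cre (~0.5 moi); 44 h; luciferase substrate, RT 15 min; read 15 sec.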
LASV entry inh: Lassa virus entry inhibition. Lassa virus pseudotype entry inhibition, cell reporter. Potency, µM (series often up to 37.9 µM), for the others: at the top dose activity change, negative = inhibition, most hits filed as inhibitors. 300,000 tested, 1.2% active; calls by dose curve; tested in HEK293 cells; further: potency means the concentration at half of the fitted maximal effect; nearly all actives have a fitted effect of over 50% in size
HCMV inh: inhibitors of human cytomegalovirus; HFF cells, HCMV-luciferase reporter, 72 h; stronger effect = lower value; activity change, negative = inhibition, % at 57.5 µM; 410,000 tested, 4.5% active; in the data active means activity change below about -60%; inconclusive means no clear call, values can overlap the other calls; inactive means above about -39%
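Human foreskin fibroblasts infected with luciferase-reporter HCMV at MOI 1 PFU/cell, compounds at two doses. Luciferase measured 72 h post infection; normalized to buffer-only basal and Salinomycin (10uM) controls.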
Pf growth 48h: inhibits P. falciparum growth in the first generation, 48 h; P. falciparum luciferase growth in erythrocytes, 48 h; Potency, µM (doses to about 28.7 µM), for the others: top-dose activity change, negative = inhibition, hits mostly inhibitors; 310,000 tested, 5.9% active; further: potency means the concentration at half of the fitted maximal effect
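Firefly luciferase activity from engineered P. falciparum reports growth; inhibitors lower the luminescent signal. Cultures contained 2% hematocrit erythrocytes at 0.1% final parasitemia.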
Marburg entry inh: Marburg virus entry inhibition | 300,000 tested, 1.8% active | Potency, µM (doses to about 37.8 µM), for the others: top-dose activity change, negative = inhibition, actives largely listed as inhibitors | Marburg virus pseudotyped entry inhibition, cell reporter; calls by dose curve; tested in HEK293 cells; further: potency means the concentration at half of the fitted maximal effect
Pf growth 96h: P. falciparum growth inhibition at 96 hours; P. falciparum luciferase reporter growth, 96 h; Potency, µM (series often up to 28.7 µM), inactives show at the highest dose activity change, negative = inhibition, most hits filed as inhibitors; 320,000 tested, 6.9% active; AID 504834; further: potency means the concentration at half of the fitted maximal effect
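96 h incubation, 37 C, 5% CO2, of luciferase-reporter P. falciparum-infected RBCs (2% hematocrit, 0.05% parasitemia final) with test compounds; endpoint luminescence.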
Starred values were filed as active, the others as inactive; [ ] = remark or other dose. Shown are actives, neighbours in structure and some others; about 14% of the full set was active somewhere. Unless noted, the call rests on the fitted dose curve; in most records, active means well fitted inhibition curve with a large enough effect; inconclusive means small, poorly fitted or top-dose-only effect, or another doubt; inactive means no such curve, though single readings can be large or run the other way. On the % scale 0 is the no-effect control and ±100 the full control effect.

COc1ccc(OC)c(C2=NOC(C(=O)Nc3cccnc3)C2)c1 (stereo not drawn) was read as HCV inhibitor -3.3%, LASV entry inh -32.0%[14.3 µM], HCMV inh -8.0, Pf growth 48h 6.8%, Marburg entry inh 6.2% and Pf growth 96h 11.7µM*.
Screening COc1ccc2nc(NC(=O)C3CCN(C(=O)c4ccc(F)cc4)CC3)sc2c1 returned HCV inhibitor inconclusive, LASV entry inh inconclusive, HCMV inh -10.1, Pf growth 48h inconclusive, Marburg entry inh 13.0% and Pf growth 96h 9.28µM*.
For CN(C(=O)c1cccc(NC(=O)Cc2ccc(NC(=O)C3CCN(C(=O)c4ccccc4)CC3)cc2)c1)C1CCC1 the results were HCV inhibitor 10.4%[8.37 µM] and HCMV inh -10.4.
`NNC(=S)NC1CCCCCCCCCCC1` gave HCV inhibitor -17.9%, HCMV inh -25.0, Pf growth 48h inconclusive and Pf growth 96h 10.4µM*.
For CCCN(CCC)C(=O)Cn1c(=O)n(CCCCCC(=O)NCc2ccc3c(c2)OCO3)c(=O)c2sccc21 the results were LASV entry inh -7.4%[46.1 µM], HCMV inh -15.9 and Marburg entry inh 0.9%[46.1 µM].
Screening [O-][N+]1=C(c2cccs2)CN(O)C1 returned HCV inhibitor 17.8%, LASV entry inh inconclusive, HCMV inh -16.5, Pf growth 48h -1.2%, Marburg entry inh 15.6%[46.1 µM] and Pf growth 96h 1.65µM*.
C[C@@H](C(=O)NCc1c(F)cccc1Cl)N1C(=O)N2CCc3c([nH]c4ccccc34)[C@@]2(C)C1=O was read as HCV inhibitor 11.2µM*, HCMV inh 2.8, Pf growth 48h inconclusive and Pf growth 96h inconclusive.
C=CCCC1(CCC)C(=O)C(=C(O)c2ccccc2)C(=O)C(CCC)=C1OC (stereo not drawn) was read as Marburg entry inh -1.7%[14.2 µM].
For COC(=O)[C@]12C[C@H](CC(=O)NCCCCc3ccccc3)C(=O)N(Cc3ccccc3)C1=C[C@H](C1CCCC1)O[C@@H]2C the results were HCMV inh 4.0.
For O=C(NCCCn1cccn1)c1cc(COc2ccc(F)cc2Cl)on1 the results were HCV inhibitor -8.3%, HCMV inh 1.3, Pf growth 48h 18.5% and Pf growth 96h 43.7%.
For c1ccc2c(c1)[nH]c1c(N3CCN(C4CCCCC4)CC3)ncnc12 the results were HCV inhibitor -9.2%, LASV entry inh 9.4%, HCMV inh -2.1, Pf growth 48h 14.2%, Marburg entry inh inconclusive and Pf growth 96h 5.0%.
For O=C(Nc1ccc(-c2nc3ccccc3o2)cc1)c1cc(-n2cnnc2)ccc1Cl the results were HCV inhibitor inconclusive, LASV entry inh inconclusive, HCMV inh -96.6*, Pf growth 48h 11.7µM*, Marburg entry inh inconclusive and Pf growth 96h 14.7µM*.
Cc1nn(-c2nc3ccccc3s2)c(C)c1Oc1ccccc1O was read as HCV inhibitor 10µM*, LASV entry inh inconclusive, Pf growth 48h 177.1%, Marburg entry inh 4.61µM* and Pf growth 96h 327.6%.
Screening CN(CCc1ccccc1)C(=O)c1cccc(NC(=O)Cc2cccc(NC(=O)C3CCCN(C(=O)C4CCCC4)C3)c2)c1 (stereo not drawn) returned HCV inhibitor inconclusive and HCMV inh -24.4.
For Cc1cc(=O)[nH]c(SCc2ccccc2)n1 the results were HCV inhibitor 7.7%, LASV entry inh 2.2%[46.1 µM], HCMV inh 19.0, Pf growth 48h 11.7µM*, Marburg entry inh -3.3%[46.1 µM] and Pf growth 96h 2.7%.
Screening Cc1ccc(N(CC(=O)NCc2ccc3c(c2)OCO3)C(=O)CCC(=O)Nc2ccccn2)cc1 returned HCV inhibitor inconclusive, LASV entry inh inconclusive, HCMV inh -25.4, Pf growth 48h inconclusive, Marburg entry inh -0.6%[46.1 µM] and Pf growth 96h 36.0%.
`O=C(NCCn1cccn1)C1CCC(=O)N(CCc2ccccc2)C1` (stereo not drawn) gave HCV inhibitor 16.2%, LASV entry inh 22.6%, HCMV inh -10.9, Pf growth 48h 5.6%, Marburg entry inh inconclusive and Pf growth 96h 13.1µM*.
For CCN(Cc1ccccc1)C(=O)Cn1c(=O)oc2cc(S(=O)(=O)N3CCCCCC3)ccc21 the results were LASV entry inh inconclusive, HCMV inh inconclusive and Marburg entry inh -4.5%[46.1 µM].
`COC(=O)[C@@]12C[C@@H](CC(=O)N3CCSCC3)C(=O)N(Cc3ccc4c(c3)OCO4)C1=CCC(C)(C)C2` gave HCMV inh -20.8.
